High-throughput results as filed in PubChem BioAssay.
Rows were chosen to be rich in hits. Some 13% of all compounds tested hit in one or more screens of this group.
Pf growth 48h: Primary qHTS for delayed death inhibitors of the malarial parasite plastid, 48 hour incubation; P. falciparum luciferase growth in erythrocytes, 48 h; Potency, µM (doses to about 28.7 µM), for the others: at the highest dose activity change, negative = inhibition, usual class: inhibitors; hit rate 5.9% among 310,000; AID 504832, 2011; also: potency is read from the fitted curve at half-maximal effect; % is scaled to controls: 0 for no effect and ±100 for the full control effect
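Luminescence readout; reporter = integrated firefly luciferase in P. falciparum. RBC culture at 2% hematocrit, 0.1% parasitemia final, 37 C/5% CO2; decreased signal taken as growth inhibition.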
HCMV inh: qHTS Assay for inhibitors of the human cytomegalovirus (HCMV). HFF cells, HCMV-luciferase reporter, 72 h; active compounds read low. activity change, negative = inhibition, % at 57.5 µM. hit rate 4.5% among 410,000. AID 1259415, 2018; in the data active = activity change below about -60%; inconclusive = no clear call, values can overlap the other calls; inactive = above about -39%; also: % is scaled to controls: 0 for no effect and ±100 for the full control effect
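Steps: HFFs plated, 16 h 37C; compounds added; HCMV-luciferase added to MOI 1 PFU/cell; 72 h 37C; OneGlo reagent, 5 min room temperature; luminescence read, normalized to controls.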
Pf growth 96h: Primary qHTS for delayed death inhibitors of the malarial parasite plastid, 96 hour incubation; P. falciparum luciferase reporter growth, 96 h; Potency, µM (highest dose often 28.7 µM), for inactives: at the top dose activity change, negative = inhibition, most hits filed as inhibitors; hit rate 6.9% among 320,000; also: potency is read from the fitted curve at half-maximal effect; % is scaled to controls: 0 for no effect and ±100 for the full control effect
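Parasite growth measured via integrated firefly luciferase reporter in P. falciparum. Infected erythrocytes at 2% hematocrit, 0.05% parasitemia final were treated 96 hours at 37 C under 5% CO2, and luminescence was read.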
HCV inhibitor: qHTS Assay for Inhibitors of Hepatitis C Virus (HCV) | Huh7.5.1 HCVcc-Cre infection, luciferase reporter, 44 h | Potency, µM (doses to about 41.8 µM), for the others: at the top dose activity change, negative = inhibition, most hits filed as inhibitors | hit rate 3.4% among 340,000; also: potency is read from the fitted curve at half-maximal effect; % is scaled to controls: 0 for no effect and ±100 for the full control effect
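A cell-based infection assay in which seeded cells (1,000 per well) receive test compound after 4 h, are inoculated with HCVcc-Cre at approximately 0.5 moi, and are incubated 44 h before luminescence detection.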
HCV confirm: qHTS Assay for Inhibitors of Hepatitis C Virus (HCV): Confirmation Assay for Cherry-picked Compounds | shares compounds with HCV inhibitor | HCVcc-Cre infectious virus cell assay, luciferase, inhibition | Potency, µM (highest dose often 41.8 µM), for the others: at the highest dose activity, negative = inhibition, hits mostly inhibitors | hit rate 78% among 640 | AID 720575, 2013; also: potency is read from the fitted curve at half-maximal effect; nearly all actives have a fitted effect of over 80% in size
HCV host tox: qHTS Assay for Inhibitors of Hepatitis C Virus (HCV): Cytotoxicity Counterscreen for Cherry-picked Compounds; shares compounds with HCV inhibitor; HCV host cell line cytotoxicity counterscreen; Potency, µM (titrated, usually from 41.8 µM), inactives show top-dose activity change, negative = cytotoxicity, usual class: inhibitors; hit rate 22% among 640; AID 720576, 2013;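 also: potency is read from the fitted curve at half-maximal effect; 44 h compound exposure; % is scaled to controls: 0 for no effect and ±100 for the full control effect; nearly all actives have a fitted effect of over 55% in size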
* = called active by the depositor; ? = inconclusive; . = no result shown; [ ] = dose if it differs, or a comment. Unless noted, calls follow the shape of the dose curve; as a rule, active = well fitted curve in the direction sought with a large enough effect; inconclusive = small, poorly fitted or top-dose-only effect, or another doubt; inactive = no such curve, though single readings can be large; an effect the other way counts as inactive or inconclusive.

SMILES | Pf growth 48h | HCMV inh | Pf growth 96h | HCV inhibitor | HCV confirm | HCV host tox
CN(C)S(=O)(=O)c1ccc(N2CCCC2)c(C(=O)Nc2nc3ccc(F)cc3s2)c1 | 11% | 14 | 6% | 7.9µM* | ? | -13%
COc1cc2c(cc1NC(=O)C(Cl)Cl)-c1ccc(NC(=O)C(Cl)Cl)cc1C2 | . | -68* | . | ? | 18µM* | ?
CCC(=O)NC(c1cccs1)c1cc(Cl)c2cccnc2c1O (configuration not stated) | -19% | ? | 12% | 4µM* | 7µM* | 11µM*
O=C(Nc1ncc(Cc2ccc(C(F)(F)F)cc2)s1)c1ccc(-c2cccc([N+](=O)[O-])c2)o1 | ? | ? | 0.37µM* | 2.5µM* | 13µM* | ?
O=C(O)Cc1ccc(NC2(c3ccccc3)C(=O)c3ccccc3C2=O)cc1 | . | 8 | . | . | . | .
COc1ccc(NC(=O)c2cc(-c3cc(C)cc(C)c3O)n[nH]2)cc1Cl | 9.3µM* | -40 | ? | 8.9µM* | 14µM* | ?
COc1ccc(NC(=O)/C(Cl)=C(/Cl)S(=O)Cc2ccccc2)cn1 (configuration not stated) | 15µM* | -100* | . | 0.79µM* | 6.3µM* | 6.3µM*
CCOc1cc(NC(=S)NCC2CCCO2)c(OCC)cc1NC(=O)c1ccccc1 (configuration not stated) | ? | -9 | ? | 8.9µM* | ? | 32%
COc1ccc(/C=C/C(=O)NNc2cc(=O)n(C)c(=O)n2C)cc1OC | -8% | -4 | -15% | 3% | . | .
CC(C)N1CCN(Cc2cccs2)CC1CCO (configuration not stated) | -22% | -6 | ? | -5% | . | .
CCOC(=O)c1c(C)oc2ncnc(Nc3ccc(F)cc3Cl)c12 | . | 8 | . | . | . | .
S=C(c1ccc(-c2ccc(Cl)c(Cl)c2)o1)N1CCOCC1 | 76% | . | 213% | ? | 14µM* | -18%
Cc1nn2c(NCCCN(C)C)c3c(nc2c1-c1ccccc1)CCCC3 | 15µM* | -20 | 8.3µM* | 2µM* | 7µM* | 6%
CCN(Cc1ccccc1)Cc1c(O)ccc2c(=O)c(-c3ccccc3Cl)coc12 | . | -2 | . | . | . | .
COc1cc(NC(=O)c2ccc3c(c2)OCO3)ccc1NC(=O)c1ccco1 | 21% | -8 | -13% | ? | ? | 8%
CCc1ccc(OC(=O)c2sc3ncn(Cc4cccc(F)c4)c(=O)c3c2C)cc1 | . | 14 | . | . | . | .
Cc1cnc(NC(=O)C2CC(=O)N(c3cccc(Cl)c3)C2)s1 (configuration not stated) | 2% | -99* | 3% | 3.2µM* | 8.9µM* | 3.5µM*
CC(C)C[C@H]1COc2ccc(Cl)cc2S(=O)(=O)N1C[C@H](NC(=O)OC(C)(C)C)C(C)C | . | -32 | . | . | . | .
COc1ccc(C(=O)Nc2ccc(N3CCOCC3)cc2)cc1S(=O)(=O)N1CCOCC1 | 43% | -13 | 9% | ? | . | .
O=S(=O)(Nc1cccc(-c2ccc(N3CCOCC3)nn2)c1)c1ccc(F)cc1F | . | 64 | . | . | . | .
COc1cc(OC)cc(-c2nc3n(n2)C(c2ccccc2F)C(C(=O)Nc2cccnc2)=C(C)N3)c1 (configuration not stated) | . | -20 | . | . | . | .
CS(=O)c1nc(-c2ccc(Br)cc2)cc(-c2ccccc2)c1C#N (configuration not stated) | ? | -98* | 26% | 5µM* | ? | ?
O=C(Nc1cccc(C(F)(F)F)c1)C1CCN(S(=O)(=O)c2ccc(N3CCCC3=O)cc2)CC1 | ? | -66* | 13µM* | 6.3µM* | 8.9µM* | 14µM*
Cc1ccc(CNC(=O)Cn2ccn(-c3ccc(F)cc3)c(=O)c2=O)cc1 | . | -3 | . | . | . | .
COc1ccccc1NC(=O)c1ccc(SCC(=O)NCc2ccccc2Cl)c([N+](=O)[O-])c1 | 2% | -4 | 4% | ? | ? | 43%
SMILES | Pf growth 48h | HCMV inh | Pf growth 96h | HCV inhibitor | HCV confirm | HCV host tox
Cc1ccc(NC(=O)c2ccccc2[N+](=O)[O-])cc1[N+](=O)[O-] | . | 28 | . | . | . | .
c1ccc2c(N3CCCCCC3)nc(-c3ccncc3)nc2c1 | ? | ? | 203% | 8.9µM* | 0.01µM* | 18%
CCOc1cc(CNCCc2ccc(S(N)(=O)=O)cc2)cc(Cl)c1OCc1ccccc1 | 13µM* | -61* | 13µM* | 1.6µM* | 4.4µM* | 13µM*
O=S(=O)(c1ccccc1)c1nc(-c2cccs2)oc1NCCCn1ccnc1 | 0% | 11 | 187% | 6% | . | .
COc1ccc(CCNC(=O)c2cc(=O)[nH]c3ccc(S(=O)(=O)N4CCCCC4)cc23)cc1OC | . | 0 | . | . | . | .
COc1ccc2c(c1)cc1c(=O)n(CC(=O)NCc3ccco3)nc(C)n12 | . | 1 | . | . | . | .
CCCNC(=O)c1cc(C2CCCN(C(=O)c3ccc(OC)cc3)C2)on1 (configuration not stated) | . | 10 | . | . | . | .
CCC[C@H]1[C@@H](NS(=O)(=O)c2ccc(NC(C)=O)cc2)CC[C@@]23CCCN2C(=O)CCC[C@@H]13 | . | -8 | . | . | . | .
CCN(CC)CCOC(=O)C(c1ccccc1)C1CCCCC1 (configuration not stated) | ? | ? | ? | ? | 14µM* | 14%
CC1CCCN(CC(=O)Nc2ccc(S(=O)(=O)N3CCCCCC3)cc2)C1 (configuration not stated) | -25% | -6 | -17% | -17% | . | .
O=C(Nc1ccc(S(=O)(=O)N2CCCC2)cc1)c1ccc(CN2CCc3ccccc3C2)cc1 | ? | . | -10% | 7.1µM* | 0.63µM* | 1µM*
CC(C)N1CCC(N2CCN(Cc3ccc(-c4ccccc4Cl)o3)CC2CCO)CC1 (configuration not stated) | -11% | -31 | 0% | 4µM* | 6.3µM* | 28%
O=C(c1ccccc1)N1CCC(c2nc(-c3ccc(S(=O)(=O)NCC4CCCO4)cc3)no2)CC1 (configuration not stated) | -20% | -89* | . | 2.8µM* | 3.5µM* | 8.9µM*
CCCCOc1ccc(C(=O)NCCS(=O)(=O)N2CCN(c3ccccc3OC)CC2)cc1 | . | -26 | . | . | . | .
O=C1CCCc2cc(S(=O)(=O)N3CCCC(C(=O)Nc4ccc(F)c(Cl)c4)C3)ccc2N1 (configuration not stated) | . | -40 | . | . | . | .
Cc1cc(C)n(-c2nc(SCCN3CCOCC3)c3c4c(sc3n2)CCCC4)n1 | . | -20 | . | 12% | . | .
c1ccc(Nc2nc(-c3ccncc3)nc3ccccc23)cc1 | 0% | 38 | ? | ? | 5µM* | -95%
CCN(CC)S(=O)(=O)c1ccc(OC)c(NC(=O)CSc2cc(Cl)ccc2Cl)c1 | ? | ? | ? | ? | 22µM* | 22%
COc1ccc(C(F)(F)F)cc1N/C=C\c1nnnn1-c1ccccc1 | ? | 10 | 9% | ? | . | .
COc1ccc(-c2nc3ccc(C)cc3c(=O)o2)cc1OC | 8% | 0 | ? | 12% | . | .
